Assay [1] can be described thus: BSK_LPS_PGE2: BioMAP Diversity Plus: LPS Assay for Prostaglandin E2 (PGE2) Biomarker Activity (AID 2283082).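 For AC50: secreted prostaglandin E2 measured by ELISA in LPS-stimulated co-culture.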 Conditions: primary human HUVEC with PBMC; actives raise or lower the signal. A digest of the protocol:
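PGE2 release measured by ELISA in an LPS-activated co-culture of human umbilical vein endothelial cells and peripheral blood mononuclear cells, read at 24 h post-dosing. DMSO served as baseline for bidirectional curve fitting.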

Read-out in assay [2]: Macrophage colony-stimulating factor (MCSF), CSF1 (gene 1435)
The assay is described as follows: BSK_LPS_MCSF: BioMAP Diversity Plus: LPS Assay for Macrophage colony-stimulating factor (MCSF) Biomarker Activity (AID 2283083). Particulars: primary human HUVEC with PBMC; actives raise or lower the signal. A digest of the protocol: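 Compound is added to a human vascular primary co-culture of umbilical vein endothelium and blood mononuclear cells. After 24 h, M-CSF is quantified by ELISA. Signal changes are fitted in both directions against DMSO.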

Read-out in assay [3]: Tissue Factor, F3 (gene 2152)
Briefly: BSK_LPS_TissueFactor: BioMAP Diversity Plus: LPS Assay for Tissue Factor Biomarker Activity (AID 2283084). Particulars: primary human HUVEC with PBMC; actives raise or lower the signal. A digest of the protocol: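 In this co-culture system of umbilical vein endothelium with PBMC, stimulated with LPS, cell-surface CD142 is detected by ELISA at 24 h. Endpoint values derive from bidirectional fitting, DMSO serving as baseline.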

Read-out in assay [4]: Tumor necrosis factor (Homo sapiens) (UniProt P01375)
The assay is described as follows: BSK_LPS_TNFa: BioMAP Diversity Plus: LPS Assay for Tumour Necrosis Factor alpha (TNFa) Biomarker Activity (AID 2283085).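 For AC50: TNFa protein level quantified by ELISA in the co-culture.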 Conditions: primary human HUVEC with PBMC; actives raise or lower the signal. A digest of the protocol: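 TNFa was quantified by ELISA in LPS-activated co-cultures of human endothelial cells and PBMC, 24 h post-dosing. Both increases and decreases versus DMSO were fitted.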

Read-out in assay [5]: Vascular cell adhesion molecule 1 (VCAM1), VCAM1 (gene 7412)
Briefly: BSK_LPS_VCAM1: BioMAP Diversity Plus: LPS Assay for Vascular cell adhesion molecule 1 (VCAM1) Biomarker Activity (AID 2283086). Particulars: primary human HUVEC with PBMC; actives raise or lower the signal. A digest of the protocol:
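VCAM-1 quantified by ELISA in an LPS-activated co-culture of human endothelial cells and peripheral blood mononuclear cells, read 24 h post-treatment. Fitted in both directions versus DMSO; parallel SRB staining flags overt cytotoxicity.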

Read-out in assay [6]: CD38, CD38 (gene 952)
Briefly: BSK_SAg_CD38: BioMAP Diversity Plus: SAg Assay for CD38 Biomarker Activity (AID 2283087). Conditions: primary human HUVEC with PBMC; actives raise or lower the signal. The essentials: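 CD38 quantified by ELISA (fluorescence) in a superantigen-activated endothelial cell–PBMC co-culture at 24 h post-dose. Activity fitted in both directions relative to DMSO; parallel SRB and Alamar Blue cytotoxicity read-outs.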

Read-out in assay [7]: CD40, CD40 (gene 958)
The assay is described as follows: BSK_SAg_CD40: BioMAP Diversity Plus: SAg Assay for CD40 Biomarker Activity (AID 2283088). Conditions: primary human HUVEC with PBMC; actives raise or lower the signal. The essentials: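 Fluorescence ELISA read-out of CD40 from umbilical vein endothelium plus peripheral blood mononuclear cells, sampled 24 h after dosing. Values come from bidirectional curve fitting with DMSO as baseline.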

Read-out in assay [8]: CD69, CD69 (gene 969)
Briefly: BSK_SAg_CD69: BioMAP Diversity Plus: SAg Assay for CD69 Biomarker Activity (AID 2283089).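 For AC50: cell surface CD69 protein quantified by ELISA with fluorescence detection.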 Conditions: primary human HUVEC with PBMC; actives raise or lower the signal. A digest of the protocol:
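ELISA, fluorescence read-out: CD69 on human umbilical vein endothelial cell + PBMC co-culture, 24 h post-dosing. Gain or loss of signal fitted bidirectionally against DMSO baseline.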

Read-out in assay [9]: Monocyte Chemoattractant Protein-1 (MCP1), CCL2 (gene 6347)
Briefly: BSK_SAg_MCP1: BioMAP Diversity Plus: SAg Assay for Monocyte Chemoattractant Protein-1 (MCP1) Biomarker Activity (AID 2283090). Particulars: primary human HUVEC with PBMC; actives raise or lower the signal. The essentials: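 Values derive from bidirectional fitting of ELISA-measured MCP1 against DMSO controls. Readings were taken 24 h after dosing human vascular endothelial cells co-cultured with peripheral blood mononuclear cells under superantigen stimulation.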

Read-out in assay [10]: E-selectin (Homo sapiens) (UniProt P16581)
Briefly: BSK_SAg_Eselectin: BioMAP Diversity Plus: SAg Assay for Eselectin Biomarker Activity (AID 2283091). Conditions: primary human HUVEC with PBMC; actives raise or lower the signal. The essentials: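 Primary human endothelial cells and peripheral blood mononuclear cells were co-cultured and exposed to chemical for 24 hours. E-selectin levels were then quantified by ELISA, with bidirectional curve fitting normalised to DMSO controls.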

Read-out in assay [11]: Monokine induced gamma interferon (MIG), CXCL9 (gene 4283)
Briefly: BSK_SAg_MIG: BioMAP Diversity Plus: SAg Assay for Monokine induced gamma interferon (MIG) Biomarker Activity (AID 2283092). Particulars: primary human HUVEC with PBMC; actives raise or lower the signal. A digest of the protocol: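 ELISA readout of MIG/CXCL9; primary human umbilical vein endothelial cells co-cultured with peripheral blood mononuclear cells; 24 h post-dose; gain/loss fit vs DMSO baseline.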

A short description of assay [12]: BSK_SAg_PBMCCytotoxicity: PBMC Cytotoxicity Assessment in the BioMAP Diversity Plus: SAg Assay (AID 2283093).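 For AC50: PBMC superantigen activated with SEB plus TSST-1 one hour after compound addition.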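 Note: fitted both ways against DMSO so a hit may be loss or gain of signal.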 Particulars: primary human HUVEC with PBMC. The essentials: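 PBMC viability by Alamar Blue reduction, fluorescence read at 546/580 nm after 6 h dye exposure. Cells were dosed 1 h before SEB plus TSST-1 activation (20 ng/mL final each), then held 90 h; endothelial/PBMC human co-culture.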

Read-out in assay [13]: Interleukin-8 (IL8), CXCL8 (gene 3576)
The assay is described as follows: BSK_SAg_IL8: BioMAP Diversity Plus: SAg Assay for Interleukin-8 (IL8) Biomarker Activity (AID 2283094). Particulars: primary human HUVEC with PBMC; actives raise or lower the signal. A digest of the protocol: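 ELISA readout of IL-8 from a superantigen-activated endothelial/PBMC primary human co-culture, taken 24 h post-dosing and fitted in both directions against DMSO; parallel SRB total-protein staining flags overt cytotoxicity.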

Assay [14] in a line: BSK_SAg_Proliferation: Cell Proliferation Assessment in the BioMAP Diversity Plus: SAg Assay (AID 2283095).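 Note: relative cell number as total protein by SRB absorbance in sub-confluent culture.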 Particulars: primary human HUVEC with PBMC. The essentials:
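Relative cell number in the endothelial cell/PBMC co-culture was quantified at 96 h by SRB staining (0.1% SRB, 10% TCA fixation, read at 560 nm). Curves were fitted in both directions relative to DMSO baseline.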

The structures appear in SMILES notation. The source made the active and inactive calls. Rule for the calls: active = hit-call score of the fitted dose curve at least 0.9, where 1 is the maximum; inactive = score below 0.9.

E-selectin (Homo sapiens), sequence (P16581 whole entry, looked up): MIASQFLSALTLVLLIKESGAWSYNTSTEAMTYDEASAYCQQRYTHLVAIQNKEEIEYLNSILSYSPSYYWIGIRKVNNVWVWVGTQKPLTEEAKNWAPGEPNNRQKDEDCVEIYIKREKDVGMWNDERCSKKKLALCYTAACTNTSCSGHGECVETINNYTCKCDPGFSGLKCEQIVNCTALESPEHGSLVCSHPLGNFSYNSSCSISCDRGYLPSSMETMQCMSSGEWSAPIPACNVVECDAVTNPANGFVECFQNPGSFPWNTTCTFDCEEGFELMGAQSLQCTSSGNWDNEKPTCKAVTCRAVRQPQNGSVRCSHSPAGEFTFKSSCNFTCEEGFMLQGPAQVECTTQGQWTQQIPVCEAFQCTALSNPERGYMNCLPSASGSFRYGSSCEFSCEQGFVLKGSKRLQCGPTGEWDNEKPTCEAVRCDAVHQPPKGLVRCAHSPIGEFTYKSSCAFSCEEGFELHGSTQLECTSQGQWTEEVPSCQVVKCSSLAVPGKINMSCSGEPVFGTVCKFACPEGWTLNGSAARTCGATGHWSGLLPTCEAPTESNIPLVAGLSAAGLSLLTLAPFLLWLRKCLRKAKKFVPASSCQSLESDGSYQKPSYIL
Tumor necrosis factor (Homo sapiens), sequence (P01375 whole entry, looked up): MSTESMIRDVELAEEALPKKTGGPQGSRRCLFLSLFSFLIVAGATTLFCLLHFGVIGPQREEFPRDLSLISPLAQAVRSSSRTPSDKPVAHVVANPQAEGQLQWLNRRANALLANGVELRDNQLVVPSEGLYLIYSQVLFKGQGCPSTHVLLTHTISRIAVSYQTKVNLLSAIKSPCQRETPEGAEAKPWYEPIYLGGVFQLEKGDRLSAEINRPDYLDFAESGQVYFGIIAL

For the molecule `Cc1ccc([N+](=O)[O-])cc1`, the outcome in assay [1], in [2], in [3], in assay [4], in assay [5] and in assay [6] was inactive. The result in [7], in assay [8], in assay [9], in assay [10], in [11] and in assay [12] was inactive. The outcome in assay [13] and in assay [14] was inactive.

In the case of `CCCCCCCCCCCCCN1CC(C)OC(C)C1` (stereo unspecified), the result in [1], in [2], in assay [3], in assay [4], in [5] and in [6] was inactive. Besides, the outcome in [7], in assay [8], in assay [9], in assay [10], in assay [11] and in assay [12] was inactive. The result in assay [13] and in [14] was inactive.

With `COC(=O)c1ccccc1N`, the outcome in assay [1], in assay [2], in [3], in assay [4], in assay [5] and in assay [6] was inactive. In addition, the outcome in [7], in [8], in assay [9], in assay [10], in assay [11] and in [12] was inactive. Further, the result in assay [13] and in assay [14] was inactive.

For `O=C(Oc1ccc(Br)cc1)N1CCN2CCC1CC2`, the result in [1], in assay [2], in assay [3], in assay [4], in [5] and in [6] was inactive. Moreover, the result in [7], in [8], in assay [9], in assay [10], in assay [11] and in assay [12] was inactive. For the same molecule, the result in [13] and in assay [14] was inactive.

For `Cc1ccc(N=C=O)cc1N=C=O`, the outcome in assay [1], in assay [2], in assay [3], in assay [4], in assay [5] and in assay [6] was inactive. For the same molecule, the result in assay [7], in assay [8], in assay [9], in [10], in [11] and in assay [12] was inactive. In [13], the result was inactive. Further, the AC50 in assay [14] is 10.5 µM (active).

In the case of `CC(C)(C)OOC(C)(C)CCC(C)(C)OOC(C)(C)C`, the outcome in assay [1], in assay [2], in assay [3], in assay [4], in [5] and in assay [6] was inactive. The outcome in [7], in assay [8], in [9], in assay [10], in assay [11] and in assay [12] was inactive. Further, the result in [13] and in assay [14] was inactive.

In the case of `ClC1=C(Cl)[C@]2(Cl)[C@H]3[C@H]([C@@H]4C=C[C@H]3C4)[C@@]1(Cl)C2(Cl)Cl`, the outcome in assay [1] was inactive. The AC50 in assay [2] was 31.6 µM (active); in assay [3] it was 31.2 µM (active); in assay [4] it was 31.5 µM (active); in assay [5] it was 29.8 µM (active); in [6], 16.8 µM (active); in assay [7], 27.9 µM (active). Also, the AC50 in assay [8] was 27.5 µM (active); in assay [9], 31.3 µM (active); in assay [10], 32.7 µM (active); in assay [11] it was 35 µM (active); in [12], 15.4 µM (active); in assay [13] it was 30.9 µM (active). The AC50 in [14] was 15 µM (active).

With `CCN(CC)CCO`, the result in [1], in assay [2], in [3], in assay [4], in [5] and in assay [6] was inactive. In addition, the outcome in [7], in assay [8], in [9], in assay [10], in assay [11] and in assay [12] was inactive. The result in assay [13] and in [14] was inactive.

`CC(C)(O)c1cnn2c(-c3ccc(F)c(-c4c(F)cccc4C#N)c3)cnc2n1`: the AC50 was 30.6 µM (active) in assay [1]; 20 µM (active) in [2]; 9.68 µM (active) in assay [4]; 20 µM (active) in assay [5]; 20 µM (active) in assay [7]; 7.8 µM (active) in assay [12]. In [13], the AC50 is 4.31 µM (active). Also, the outcome in assay [3], in assay [6], in [8], in assay [9], in assay [10] and in assay [11] was inactive. In addition, in assay [14], the outcome was inactive.

Usually AC50 stands for the concentration at which the activity in the assay is half-maximal.

The record behind these values is PubChem BioAssay (EPA / NIEHS).
